Potency data for 98 molecules are collected here from PubChem BioAssay AID624417 (National Center for Advancing Translational Sciences (NCATS), 2012).

In all, about 410,000 compounds went through this assay and about 6,400 (1.6%) were called active. About 20% were inconclusive and are not listed. Calls come from the whole dose curve; as a rule, active = well fitted inhibition curve with a large enough effect; inconclusive = small, poorly fitted or top-dose-only effect; inactive = no such curve, though single readings can be large or run the other way. The list comes from a sample in which actives are over-represented; it also holds similar structures and randomly drawn compounds. A call without a number means that no potency is given here.
Potency is the fitted concentration of half-maximal effect.

The target of this assay is Glucagon-like peptide 1 receptor (Homo sapiens) (UniProt P43220). Kind of assay: qHTS of GLP-1 Receptor Inverse Agonists (Inhibition Mode). Note: nearly all actives have a fitted effect of over 55% in size. To be noted: HEK293 GLP-1R CRE-luciferase, luminescence, 24 h, GLP-1R form is constitutively active; series mostly up to 38.3 µM. The text has this: The overall goal of this project was to develop a novel assay for discovering small molecule ligands for class B1 G protein-coupled receptors (GPCRs). Very few agonists (or inverse agonists in inhibition mode) with generally weak activity for this entire group of physiologically important receptors are known to date. To establish proof-of-principle that this critical bottleneck can be overcome with a suitable screening approach, our studies focused on the class B1 receptor for glucagon-like peptide-1 (GLP-1R), a potential therapeutic target for diabetes and neurodegenerative disease. The assay was developed using a cell-based functional readout. Toward this goal, stably transfected HEK293 cell clones were established that co-express (i) a cAMP-responsive luciferase reporter gene, and (ii) constitutively active GLP-1R that upon ligand interaction inhibit (inverse agonists) the luciferase activity. In addition, two control cell lines were developed: (i) one that express only the cAMP-responsive reporter gene to enable initial exclusion of GLP-1R independent effects of candidate probes; and (ii) one with the reported gene cloned with another constitutively active orphan receptor GPR119 to enable exclusion of GLP-1R independent inhibitor effects of candidate inverse agonists. To that end, this assay was optimized for 1536-well format and screened against the MLSMR. […] NIH Molecular Libraries Probe Production Network [MLPCN] NIH Chemical Genomics Center [NCGC] Grant: NS064851 PI Name: Martin Beinborn, Tufts Medical Center
Sequence of Glucagon-like peptide 1 receptor (Homo sapiens) (P43220 whole entry, looked up): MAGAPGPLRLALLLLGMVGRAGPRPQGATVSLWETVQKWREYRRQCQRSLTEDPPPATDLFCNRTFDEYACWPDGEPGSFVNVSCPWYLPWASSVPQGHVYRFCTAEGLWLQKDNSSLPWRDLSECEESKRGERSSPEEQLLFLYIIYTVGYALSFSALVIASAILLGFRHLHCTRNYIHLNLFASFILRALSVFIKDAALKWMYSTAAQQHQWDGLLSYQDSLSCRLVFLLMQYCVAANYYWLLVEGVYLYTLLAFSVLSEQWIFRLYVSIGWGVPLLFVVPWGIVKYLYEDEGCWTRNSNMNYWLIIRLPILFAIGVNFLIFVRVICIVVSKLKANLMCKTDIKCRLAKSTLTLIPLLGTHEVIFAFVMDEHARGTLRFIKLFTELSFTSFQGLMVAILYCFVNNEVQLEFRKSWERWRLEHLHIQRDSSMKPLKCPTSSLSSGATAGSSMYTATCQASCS
Six ul of cell suspension (200 cells/uL in DMEM + 10% Nu serum + 1% pen-strep) is dispensed in a white solid 1536-well plate. The plates are incubated for 12 hours at 37 deg C at 5% CO2 followed by addition of 23 nL compounds. After 24 hr incubation at 37 deg C and 5% CO2, 3 uL of luciferase assay detection reagent is added. A luminescence read is obtained on the PerkinElmer Viewlux after 12 min incubation at room temperature.
On the technique in general: In qHTS, concentration-response curves come from the screen itself.
On to `Cc1cccc(-c2cnc(C(O)c3cc(C)cc(C)c3)[nH]2)c1` (stereo not drawn), for which the Potency entry was “inactive”.
The same measure for `C[C@H]1CN([C@@H](C)CO)C(=O)c2cc(Br)cnc2O[C@H]1CN(C)S(=O)(=O)c1cccs1`: “inactive”; for `COC(=O)c1ccc(C(NC(=O)OCc2ccccc2)/C(F)=C/[C@@H](C)C(=O)O)cc1` (stereo partly drawn): “inactive”; for `O=c1cc(Cn2nnc(-c3ccc(Cl)cc3)n2)nc2sccn12`: “inactive”.
`COc1ccc(NC(=S)N2CCC(NC(=O)c3cccc(F)c3)CC2)cc1`: the Potency result is “inactive”.
As to `CCOc1ccccc1NC(=O)CCS(=O)(=O)c1cccc2nsnc12`, the Potency entry was “inactive”.
The entry for `S=c1[nH]nc(-c2ccc(Cl)cc2)n1CC1CCCO1` (stereo not drawn) is “inactive”.
The entry for `Fc1ccccc1COc1cccc2cccnc12` is “inactive”; for `Cc1ccccc1NC(=O)CNc1ccccc1N1CCCCC1` it is 7.94 µM (active).
Consider `CN(C)CCN(C(=O)CN1C(=O)c2ccccc2C1=O)c1nc2cc3c(cc2s1)OCCO3`, for which the Potency result was “inactive”.
With `O=C(NC1CCCC1)C1CCN(C(=O)Nc2cccc(Cl)c2)CC1`, the Potency entry was “inactive”.
`N#CCSc1ccccc1NC(=O)CN1C(=O)NC(CCc2ccccc2)C1=O` (stereo not drawn): the Potency result is “inactive”.
Turning to `CC1=C(C(=O)N(C)C)CC(CC(=O)NCCN2CCOCC2)C(=O)N1Cc1ccccc1` (stereo not drawn), the Potency result was “inactive”.
The same measure for `CN(C(=O)c1cccc(OC2CCN(S(=O)(=O)N(C)C)CC2)c1)C1CCOC1` (stereo not drawn): “inactive”; for `Cc1ccc([C@H]2N[C@]3(CCCN(Cc4ccccc4)C3=O)[C@H]3C(=O)N(Cc4ccccc4)C(=O)[C@@H]23)cc1`: “inactive”.
The same measure for `CC(C)C[C@@H]1COc2cc(N3CCC[C@@H]3CO)ccc2S(=O)(=O)N1`: “inactive”.
The same measure for `CN(C(=O)CC(NC(=O)c1ccccc1)(c1ccccc1)c1ccccc1)c1ccccc1`: 12.6 µM (active); for `Cc1ccc(NC(=O)CCNS(=O)(=O)c2ccc3c(c2)oc(=O)n3C)cc1C`: “inactive”.
Take `C/C(=N/NC(=O)c1ccncc1)c1ccc2c(c1)OCO2`: the Potency result is “inactive”.
On to `O=C(NC(=S)Nc1ccccc1N1CCCCC1)c1ccc(F)cc1`, for which the Potency is 12.6 µM (active).
`CC(=O)OC[C@@H]1CN(Cc2ccccc2)C[C@H](n2cnc3c(NCc4ccco4)ncnc32)O1`: the Potency result was “inactive”.
Turning to `COc1ccc(C2OC(CCc3ccccc3)Cc3[nH]c(=S)[nH]c(=O)c32)cc1` (stereo not drawn), the Potency was 10 µM (active).
Regarding `O=S(=O)(c1ccc2nc(N3CCN(c4cccc(Cl)c4)CC3)ccc2c1)N1CCCCC1`, the Potency result is “inactive”.
The same measure for `Cc1cn([C@H]2C[C@H](O)[C@@H](/C=C/C(=O)NCCCc3ccccc3)O2)c(=O)[nH]c1=O`: “inactive”; for `O=C(Nc1ccc(Br)cc1)c1ccc(Br)c(S(=O)(=O)NCc2ccccc2)c1`: 10 µM (active).
As to `O=C(Nc1nnc([C@H]2C[C@H](O)[C@@H](CO)O2)s1)c1cccc(Cl)c1`, the Potency entry is “inactive”.
With `CCOC(=O)c1[nH]ncc1CN1CCCC(C(=O)c2ccc(OC)cc2C)C1` (stereo not drawn), the Potency entry was “inactive”.
For the molecule `Cc1ccc(S(=O)(=O)NC(=O)Nc2nc(-c3ccc(F)c(F)c3)cs2)cc1`, the Potency entry is “inactive”.
The same measure for `CCc1nc(SCC(=O)Nc2ccccc2OC)n[nH]1`: “inactive”; for `Cc1sc2ncnc(SCC(=O)NC3CCS(=O)(=O)C3)c2c1C` (stereo not drawn): “inactive”; for `COc1ccc(C(=O)O/N=C(\N)Cc2ccc(Cl)cc2Cl)cc1OC`: 8.91 µM (active).
Turning to `CN(CCO)C(=O)c1nc[nH]c1C(=O)N(C)Cc1ccccc1`, the Potency result was “inactive”.
As for `Cc1ccc2nc(CNC(=O)c3ccccc3)[nH]c2c1`, the Potency result was “inactive”.
For the molecule `Cc1ccc(C(C)C)cc1OCC(=O)Nc1ccccc1N1CCCC1`, the Potency is 2.51 µM (active).
As for `COc1cc2c(cc1O)C(SC)=NC(C)(C)C2`, the Potency was 10 µM (active).
Regarding `CCN(CC)C(=O)CN(c1cccc(OC)c1)S(=O)(=O)c1ccc(C)cc1`, the Potency result was “inactive”.
The same measure for `CCOc1ccc(CCNC(=O)COC(=O)c2ccc(C)c(S(=O)(=O)N3CCOCC3)c2)cc1OCC`: “inactive”; for `Cc1ccc(C)c(NS(=O)(=O)c2ccc(OCC(=O)NCc3cccnc3)cc2)c1`: “inactive”; for `Cc1[nH]c2ccccc2c1C(=O)CSCC(=O)O`: “inactive”.
On to `Cc1cc(C)c2sc(NC(=O)c3ccc(S(=O)(=O)N4CCCC4)cc3)nc2c1`, for which the Potency result was “inactive”.
The entry for `C[C@@H]1CN([C@H](C)CO)C(=O)c2cc(-c3ccc(F)cc3)cnc2O[C@H]1CN(C)C(=O)c1ccc(F)cc1` is “inactive”; for `CCOc1ccc2[nH]c(=S)sc2c1` it is “inactive”; for `COc1cccc(Nc2nc3ccccc3c3nncn23)c1` it is “inactive”.
The same measure for `CCOc1ccc(NC(=O)c2nc(SCC)ncc2Cl)cc1`: “inactive”; for `CC1(C(=O)NS(=O)(=O)c2ccc(C#N)cc2)CCN1C(=O)CC1CCCC1` (stereo not drawn): “inactive”.
Take `CCOC(=O)c1cc(-c2sc(NC(=O)c3ccccc3)nc2C)n(CCO)n1`: the Potency result is “inactive”.
The entry for `O=C(C1=C[C@H](C2CC2)C[C@H](OCc2ccc(CO)cc2)O1)N1CCN(Cc2ccccc2)CC1` is “inactive”; for `Cc1ccc(Cl)cc1NC(=O)CSc1nc2ccccc2nc1Cc1ccccc1` it is “inactive”; for `O=C(O)/C=C/C(=O)NNc1ccc([N+](=O)[O-])cc1` it is 8.91 µM (active).
In the case of `CCN(CC)C(=O)C1=C(C)N(Cc2ccc(C(C)(C)C)cc2)C(=O)C(CC(=O)NCc2cccc3ccccc23)C1` (stereo not drawn), the Potency was 11.2 µM (active).
The entry for `CC(=O)Nc1ccc(CNc2nc(NCCN(C)C)nc3cc(-c4ccccc4)sc23)cc1` is “inactive”; for `CC(=O)C1=CCC(c2ccccc2)N(S(=O)(=O)c2ccc(C)cc2)C1` (stereo not drawn) it is “inactive”; for `Cc1cccc(C(=O)OCC(=O)Nc2sccc2C(N)=O)c1C` it is “inactive”.
The figure for `COc1ccc(CC(=O)Nc2nc(-c3ccc(F)c(F)c3)cs2)cc1OC` is 3.98 µM (active); for `CCCCN1C(=O)C(CC(=O)NC(c2ccccc2)c2ccccc2)CC(C(=O)N2CCOCC2)=C1C` (stereo not drawn) it is “inactive”.
On to `CCc1nc2c(=O)[nH]cnc2o1`, for which the Potency entry is “inactive”.
Take `Cc1ccc(N(Cc2ccc(C(=O)Nc3ccccc3C(=O)NCc3ccco3)cc2)S(C)(=O)=O)cc1C`: the Potency result was “inactive”.
As for `CCSc1nsc(NC(=O)Nc2ccccc2OC)n1`, the Potency is 11.2 µM (active).
The same measure for `O=C(NCc1ccccc1)C1=C[C@@H](c2ccccc2)C[C@@H](OCCCCO)O1`: “inactive”.
As for `O=S1(=O)CC(N2CCN(CCO)CC2)CN1Cc1cn(Cc2cccc(Cl)c2)nn1` (stereo not drawn), the Potency result was “inactive”.
On to `CCN(Cc1cc2cc(C)ccc2[nH]c1=O)S(=O)(=O)c1ccccc1`, for which the Potency entry was “inactive”.
On to `Cn1cnc(S(=O)(=O)N2C[C@@H](O)COC[C@@H]3O[C@H](CC(=O)NC4CCC4)CC[C@H]32)c1`, for which the Potency entry was “inactive”.
With `Cc1ccc2c(c1)N(C(=O)Nc1ccc(Br)cc1F)CCO2`, the Potency result is “inactive”.
The entry for `COc1ccc([C@H]2CC(=O)C[C@@H](CCn3cc(CC4CCCC4)nn3)O2)cc1` is “inactive”.
The entry for `c1ccc2c(CNn3cnnc3)cccc2c1` is “inactive”.
On to `COc1ccc(N2c3ccccc3CN(Cc3ccccc3)[C@@H](C)[C@H]2Cc2ccc(-c3ccccc3)cc2)cc1`, for which the Potency entry was “inactive”.
For the molecule `COc1ccc(NC(=O)c2c(C)oc3c2CCCC3)cc1`, the Potency entry was “inactive”.
The same measure for `Cc1cc(Cl)ccc1OCCCC(=O)Nc1cccc(-n2cnnn2)c1`: 10 µM (active).
The entry for `COc1ccccc1CNC(=O)Cn1cc2c(n1)CCCC2` is “inactive”; for `COc1ccc(Cl)cc1NC(=O)CN(C)C(=O)c1cn(-c2ccccc2)nc1-c1cccs1` it is “inactive”.
The entry for `CC1(C(=O)NS(=O)(=O)c2ccccc2)CCN1C(=O)C1CCCCC1` (stereo not drawn) is “inactive”; for `CCOC(=O)/C(=N\Nc1cc(Cl)ccc1Cl)N1CCN(C)CC1` it is 10 µM (active).
For `COc1cccc(N2CCN(C(=O)CCCCCn3c(=O)[nH]c4ccccc4c3=O)CC2)c1`, the Potency result was “inactive”.
`C=CCOC(=O)C1=C(C)NC(C)=C(C(=O)OCC=C)C1c1cccs1`: the Potency was 10 µM (active).
The same measure for `COc1cc(Nc2nc(-c3ccc(OC)c(OC)c3)nc3ccccc23)cc(OC)c1`: 11.2 µM (active); for `CC1(C(=O)NS(=O)(=O)c2ccc(C#N)cc2)CCN1C(=O)c1ccc(C2CCCCC2)cc1` (stereo not drawn): “inactive”; for `CCOc1c(Br)cc(/C=C2\C(=O)N(CCC#N)N=C2C)cc1OC`: “inactive”.
The same measure for `Cc1ccc(-c2ccc(C3=CC(=O)CC(C)(C)C3=O)cc2)cc1`: “inactive”.
As for `Cc1cccn2c(=O)c3cc(C(=O)NCCN4CCOCC4)c(=N)n(Cc4cccnc4)c3nc12`, the Potency is 3.98 µM (active).
As for `O=C(NCCN1CCOCC1)C1CCN(S(=O)(=O)c2ccccc2)CC1`, the Potency entry was “inactive”.
Regarding `NNC(=O)c1ccc(Cl)cc1Cl`, the Potency entry is “inactive”.
On to `COc1cccc(NC(=O)CN(C)C(=O)/C=C/c2cn(-c3ccccc3)nc2-c2cccs2)c1`, for which the Potency was 7.94 µM (active).
Consider `O=C(NCc1ccccc1)C1CNCC(C(=O)NCc2ccccc2)C1` (stereo not drawn), for which the Potency entry is “inactive”.
The entry for `COC(=O)c1ccc2c(c1)S(=O)(=O)NC2C` (stereo not drawn) is “inactive”; for `CC(C)(O)C1=C[N+](=O)CC=C1` it is “inactive”.
As for `CC(C)c1ccc(CC(=O)N2CCC2(C)C(=O)NS(=O)(=O)c2ccc(C(C)(C)C)cc2)cc1` (stereo not drawn), the Potency result was “inactive”.
As to `O=C(CCc1ccccc1)NCc1ccc2c(c1)CCN2C(=O)c1ccccc1`, the Potency entry is “inactive”.
The same measure for `CC1(C)CC(=O)C=C(c2ccccc2CO)C1=O`: “inactive”.
The entry for `CC1C(=O)N(Cc2cn(CC3CCCCC3)nn2)CCS(=O)(=O)N1Cc1ccc(-c2cccc(N(C)C)c2)cc1` (stereo not drawn) is “inactive”; for `CN1CCN(CCCNC(=O)c2cc3c(=O)oc4ccccc4c3s2)CC1` it is “inactive”; for `O=C(CCCN1C(=O)/C(=C/c2cccs2)SC1=S)Nc1ccc(O)cc1` it is 5.01 µM (active).
With `COc1ccc(-c2nc(CCNC(=O)c3ccc(Br)o3)cs2)cc1`, the Potency entry was “inactive”.
Regarding `Cc1ccccc1S(=O)(=O)NC(=O)C1(C)CCN1C(=O)C1(c2ccccc2)CCCC1` (stereo not drawn), the Potency result was “inactive”.
In the case of `O=C1OCCOC2CCCc3oc(-c4ccccc4)c1c32` (stereo not drawn), the Potency result is “inactive”.
The same measure for `COc1ccc(CNS(=O)(=O)c2ccc(-c3cnc(C4CC4)o3)cc2)cc1`: “inactive”; for `Cc1ccc(F)cc1NC(=O)CSCc1c(C)noc1C`: “inactive”; for `Cc1ccc(-c2nc3c(Cl)cc(C(F)(F)F)cn3c2Cc2cccc(Cl)c2)cc1`: “inactive”.
On to `O=S(=O)(O)c1nc2ccccc2n1Cc1ccc(Cl)cc1Cl`, for which the Potency was 10 µM (active).
